Measurements published in ChEMBL document CHEMBL3988442, “University of Dundee, Small-Polar-MMV Screening Library” (2021).
Hit rate of the full screen: of about 66,000 compounds, about 960 (1.5%) showed an effect of 50% or more. Shown is part of a subset that was picked to be rich in strong results.

System: Trypanosoma brucei
Test: Trypanosoma brucei 72 hour study
Format: functional, organism-based
Parameters: scale not given: in the data most compounds retested in dose-response had high values

CNS(=O)(=O)Cc1ccc(CNC(=O)c2ccccn2)cc1
Percent Effect (30.3 µM, […]): -17.29%
Percent Effect (10 mM, 10 mM as filed; unlikely as a test dose): -30.84%

Cc1nc(Nc2cnccn2)cc(C2CCCN2)n1.Cl (stereo unspecified)
Percent Effect (30.3 µM, […]): -13.8%

Cc1ncc(C(=O)NCCOc2ccccc2F)c(C)n1
Percent Effect (30 µM, 30.03 µM): -71.35%

CCN1CCC2(CC1)CC(NCc1cccc(C)n1)c1ccccc1O2.O=C(O)C(F)(F)F.O=C(O)C(F)(F)F.O=C(O)C(F)(F)F (stereo unspecified)
Percent Effect (30 µM, 30.03 µM): -8.099%

O=C(O)C(F)(F)F.OCCN1CCOC2(CCCN(c3cccc(F)c3)C2)C1 (stereo unspecified)
Percent Effect (30 µM, 30.03 µM): 21.19%

CCc1ccc(CN2CCCCC2c2n[nH]cc2-c2cc(C)no2)cc1.Cl (stereo unspecified)
Percent Effect (30.3 µM, […]): 53.31%

Cc1nc(CN2CCCC(CCc3ccccc3C(F)(F)F)C2)no1 (stereo unspecified)
Percent Effect (30.3 µM, […]): 87.44%

O=C(c1cc(-c2ccn(CC3CC3)n2)n2ccccc12)N1CCOCC1
Percent Effect (30.3 µM, […]): 100.3%

Cc1nc(-c2ccccc2)cc(C2CCNCC2)n1.Cl
Percent Effect (30.3 µM, […]): -24.18%

O=C(O)C(F)(F)F.O=C(O)C(F)(F)F.O=C([C@H]1C[C@H]2OCC[C@H]2N(Cc2ccccc2F)C1)N1CCCCO1
Percent Effect (30.3 µM, […]): -61.9%

Cc1nc(Cc2ccc(F)cc2)cc(C2COCCN2)n1.Cl (stereo unspecified)
Percent Effect (30.3 µM, […]): 101%

CC(C)C(=O)N1CCCC2(C1)CN(c1nncs1)CCO2.O=C(O)C(F)(F)F (stereo unspecified)
Percent Effect (30.3 µM, […]): -91.97%

CC(C)CCN1C[C@H]2C[C@H](C(=O)NCc3ccccc3)[C@@H](C1)O2.O=C(O)C(F)(F)F
Percent Effect (30 µM, 30.03 µM): 29.18%

COCCCNC(=O)NCc1cccn1Cc1ccccc1C
Percent Effect (30 µM, 30.03 µM): -24.61%

Cc1cc(N2CCc3cncnc3C2)n2nc(C(F)(F)F)nc2n1
Percent Effect (30 µM, 30.03 µM): -22.1%

O=C(O)C(F)(F)F.O=C(c1ccco1)N1CC[C@@H]2O[C@H](COCCN3CCCC3)CC[C@@H]21
Percent Effect (30 µM, 30.03 µM): 43.22%

COc1ccc(C2Nc3cc(Cl)ccc3C3=NCCN32)cc1OC (stereo unspecified)
Percent Effect (30 µM, 30.03 µM): 25.02%

COc1ccccc1CC1CCCN(CC(=O)NC2CC2)C1 (stereo unspecified)
Percent Effect (30.3 µM, […]): 6.426%

Cc1cccc(CN2CC3(CCN(Cc4ccoc4)CC3)OCC2=O)n1.O=C(O)C(F)(F)F.O=C(O)C(F)(F)F
Percent Effect (30.3 µM, […]): -93.34%

Cc1ccsc1C(=O)N1CCC2(CC(C(=O)N(C)C(C)C)=NO2)C1 (stereo unspecified)
Percent Effect (30 µM, 30.03 µM): -54.71%

CCNc1nc(-c2cccnc2)c(-c2ccnc(NS(C)(=O)=O)n2)s1
Percent Effect (30.3 µM, […]): 1.048%

CC(C)Cc1noc(CN2CCOCC2C)n1 (stereo unspecified)
Percent Effect (30 µM, 30.03 µM): -14.5%

COc1ccnc(NC(=O)c2ccsc2)c1
Percent Effect (30 µM, 30.03 µM): 14.39%

Cc1cc(C)c(CNC(=O)NCc2ccc(F)c(C)c2)c(=O)[nH]1
Percent Effect (30.3 µM, […]): -14.44%

CC(C)NC(=O)[C@H]1C[C@@H]2CN(C(=O)NCc3ccccc3)C[C@H]1O2
Percent Effect (30 µM, 30.03 µM): 43.99%

FC(F)(F)Oc1ccc(-c2c[nH]c([C@@H]3COCCN3)n2)cc1
Percent Effect (30 µM, 30.03 µM): 62.77%

CC(C)c1cc(=O)[nH]c(C(C)(C)N)n1.Cl
Percent Effect (30 µM, 30.03 µM): -29.56%

O=C(O)C(F)(F)F.O=C(c1cnoc1)N1CCC[C@]2(C[C@@H](Oc3ccccn3)CO2)C1
Percent Effect (30 µM, 30.03 µM): -14.73%

CC(C)N1CCC2(CC1)CC(NCc1ccccn1)c1ccccc1O2.O=C(O)C(F)(F)F.O=C(O)C(F)(F)F.O=C(O)C(F)(F)F (stereo unspecified)
Percent Effect (30 µM, 30.03 µM): 2.75%

COc1c(C)cnc(CN(C)C2CCOC3(CCOCC3)C2)c1C (stereo unspecified)
Percent Effect (30 µM, 30.03 µM): -25.65%

COc1cc(C)c(S(=O)(=O)NCc2cccnc2N(C)C)c(C)c1
Percent Effect (30.3 µM, […]): 6.422%

Cc1ncc2c(n1)CN(Cc1cccc3c1OCCO3)CC2
Percent Effect (30 µM, 30.03 µM): -9.069%

Cc1c[nH]nc1C1CCN(C(=O)Cn2cccn2)C1 (stereo unspecified)
Percent Effect (30.3 µM, […]): -30.39%

O=C(Nc1cnccn1)[C@@H]1COC[C@H]2CN(C3CCC3)C[C@H]21.O=C(O)C(F)(F)F
Percent Effect (30 µM, 30.03 µM): -9.316%

CCC1CN(C)c2ccccc2CN1C(=O)CCn1cncn1 (stereo unspecified)
Percent Effect (30 µM, 30.03 µM): 12.6%

CCC1CN(C)c2ccccc2CN1CCn1cncn1 (stereo unspecified)
Percent Effect (30 µM, 30.03 µM): 56.46%

CN(CC1COc2ccccc2O1)C(=O)c1ccc(-c2cn[nH]c2)nc1 (stereo unspecified)
Percent Effect (30 µM, 30.03 µM): 34.02%

CC(C)(C)NC(=O)CN1CCNCC1.Cl.Cl
Percent Effect (30 µM, 30.03 µM): -49.47%

CN(C)[C@@H]1CCN(C(=O)NC2CCCC2)[C@H]1Cc1cnn(C)c1.O=C(O)C(F)(F)F
Percent Effect (30 µM, 30.03 µM): -1.718%

CCN(Cc1ccncc1)c1cc(C2CCNCC2)nc(C)n1
Percent Effect (30 µM, 30.03 µM): -25.3%

COCCn1cc(NC(=O)NCC(c2cccc(F)c2)N(C)C)cn1 (stereo unspecified)
Percent Effect (30.3 µM, […]): 9.218%

Cc1nn(C(C)C)c(C)c1CN1CCN(C2CCCCC2)C(=O)C1.O=C(O)CC(O)(CC(=O)O)C(=O)O
Percent Effect (30.3 µM, […]): -4.336%

CCCN1CCN(C(=O)c2cnn(-c3ccccc3F)c2)CC1
Percent Effect (30 µM, 30.03 µM): 55.35%

CC1(C)CC(N(Cc2cccnc2)Cc2cccnc2)CC(C)(C)N1.O=C(O)CC(O)(CC(=O)O)C(=O)O
Percent Effect (30.3 µM, […]): 13.11%

CNc1cc(C)nc(N2C[C@@H](C(=O)O)[C@H](C3CC3)C2)n1
Percent Effect (30 µM, 30.03 µM): -4.016%

COCCn1ccc2cc(NC(C)=O)ccc21
Percent Effect (30 µM, 30.03 µM): 20.32%

O=C(CCc1ccco1)N1CCCC(n2cccn2)C1 (stereo unspecified)
Percent Effect (30.3 µM, […]): 12.32%

O=C(CC1CC1)N1CC[C@H]2[C@@H]1CCC(=O)N2Cc1ccncc1.O=C(O)C(F)(F)F
Percent Effect (30 µM, 30.03 µM): -15.55%

CCCn1cc(-c2cc(-c3c[nH]cn3)c(C#N)c(N)n2)c(C)n1
Percent Effect (30 µM, 30.03 µM): 58.89%

O=C(O)c1ccccc1-c1c(-c2ccccc2)ncn1C[C@H]1CCCN1
Percent Effect (30 µM, 30.03 µM): 7.799%

COc1ccc2c(c1)nc1n2[C@@H](CNC(=O)c2cccnc2)COC1
Percent Effect (30.3 µM, […]): -10.65%

COc1cc(-c2nc3c([nH]2)CCCNC3=O)ccc1O
Percent Effect (30 µM, 30.03 µM): 4.773%

COc1ccccc1CN1CCN(CCN2CCOC2=O)CC1
Percent Effect (30 µM, 30.03 µM): -64.53%

CC(C)CCN(C)Cc1nc2c(cnn2C)c(=O)[nH]1
Percent Effect (30.3 µM, […]): 0.4486%

Cl.O=C(NCc1ccccc1)C1=NOC2(CCNC2)C1 (stereo unspecified)
Percent Effect (30 µM, 30.03 µM): 2.25%

O=C(CN1CC(c2nc(C3CC3)no2)C1)N1CCOCC1.O=C(O)C(=O)O
Percent Effect (30 µM, 30.03 µM): 47.84%

CCN1CCn2c(C)cnc2C12CCN(C(=O)NC)CC2.O=C(O)C(F)(F)F
Percent Effect (30.3 µM, […]): -20.19%

CCNC(=O)CCc1c(C)nc2cc(O)nn2c1C
Percent Effect (30 µM, 30.03 µM): 30.72%

CC(C)CC(=O)N1CC(=O)c2sc(Nc3ccc(C#N)cc3)nc2C1
Percent Effect (30.3 µM, […]): -13.31%

Fc1ccc(CN2CCC(F)(F)C3(CCN(c4cnccn4)C3)C2)cc1.O=C(O)C(F)(F)F.O=C(O)C(F)(F)F (stereo unspecified)
Percent Effect (30.3 µM, […]): 93.17%

Cc1ccc(CN(Cc2ccncc2)C2CC(C)(C)NC(C)(C)C2)o1.O=C(O)CC(O)(CC(=O)O)C(=O)O
Percent Effect (30.3 µM, […]): -22.8%

Cc1ccc(CN2CC[C@H]3C[C@H](C(=O)N(C)C)O[C@H]3C2)cc1.O=C(O)C(F)(F)F
Percent Effect (30 µM, 30.03 µM): 45.02%

Cc1cnc(N2CCO[C@@H]3CC(COCc4cccnc4)C[C@H]32)nc1.O=C(O)C(F)(F)F.O=C(O)C(F)(F)F (stereo partly specified)
Percent Effect (30.3 µM, […]): -14.97%

CS(=O)(=O)N1CC2(CCN(C(=O)c3ccncc3)CC2)c2ccccc21.O=C(O)C(F)(F)F
Percent Effect (30.3 µM, […]): -14.55%

COC(=O)C1CN(Cc2ccn(-c3ccc(F)cc3)n2)CCO1 (stereo unspecified)
Percent Effect (30 µM, 30.03 µM): -55.87%

O=C(O)C(F)(F)F.O=C1CC2(CNCCN(C(=O)Nc3ccccc3)C2)CN1 (stereo unspecified)
Percent Effect (30.3 µM, […]): -24.96%

CCn1ccnc1CN1CCCC(CO)(Cc2cccc(Cl)c2)C1 (stereo unspecified)
Percent Effect (30 µM, 30.03 µM): 109.3%

COc1ccc2c(c1)nc1n2[C@@H](CNC(=O)c2ccccn2)COC1
Percent Effect (30 µM, 30.03 µM): -12.62%

CCN(CC)S(=O)(=O)c1ccc(CNC(=O)N2CCC(C#N)CC2)cc1
Percent Effect (30 µM, 30.03 µM): 70.46%

O=C(O)C(F)(F)F.O=C(c1cccc(Cl)c1)N1CCCn2c(CN3CCCCC3)nnc2C1
Percent Effect (30 µM, 30.03 µM): 5.337%

CC1=CC[C@@H]2CN(C(=O)c3ccc(-c4cc[nH]n4)cc3)C[C@@H]2C1
Percent Effect (30 µM, 30.03 µM): 55.2%

COc1ccc(C2Nc3ccccc3C3=NCCCN32)cc1OC (stereo unspecified)
Percent Effect (30 µM, 30.03 µM): -8.154%

CC[C@H](C)[C@H](N)C(=O)N1CC(=O)c2sc(NCc3ccccc3)nc2C1
Percent Effect (30.3 µM, […]): 35.54%

CCC(NC(=O)C1CCN(S(C)(=O)=O)CC1)c1ccc(C)c(C)c1 (stereo unspecified)
Percent Effect (30 µM, 30.03 µM): -5.711%

COCCNCc1cc2c(C)cc(C)cc2n2c(=O)n(C)nc12
Percent Effect (30.3 µM, […]): 39.03%

CSc1ccc(-c2nc(CN3CCC(C(N)=O)CC3)c(C)o2)cc1
Percent Effect (30 µM, 30.03 µM): 22.66%

CN(C)C(=O)c1cnc2n1CCN(Cc1ccccc1)C2.O=C(O)C(F)(F)F
Percent Effect (30 µM, 30.03 µM): -11.93%

CC[C@H](C)[C@H](N)C(=O)N1CC(=O)c2sc(NC3CCCCC3)nc2C1
Percent Effect (30.3 µM, […]): 89.66%

Cl.Clc1ccccc1OCCc1cc(C2CCNC2)n[nH]1 (stereo unspecified)
Percent Effect (30.3 µM, […]): -6.852%

CCn1ccnc1C1CCN(Cc2c(F)cccc2F)CC1
Percent Effect (30 µM, 30.03 µM): 86.79%

CCCc1nnc(NCCc2noc(C3CCC3)n2)o1
Percent Effect (30 µM, 30.03 µM): -16.87%

Br.Cc1ccc(N(CC(=O)c2ccc(Br)cc2)C2=NCCCCC2)cc1
Percent Effect (30 µM, 30.03 µM): 102.1%

O=C(O)C(F)(F)F.O=C(O)C(F)(F)F.c1csc(CN2Cc3nc(CN4CCCC4)oc3C2)c1
Percent Effect (30.3 µM, […]): -24.4%

CCCc1cc(=O)[nH]c(-n2nc(-c3cccs3)cc2N)n1
Percent Effect (30 µM, 30.03 µM): -29.48%

Cc1ccc(C)c(CN(CC(N)=O)C(C)C)c1
Percent Effect (30 µM, 30.03 µM): -11.18%

CCCC(=O)N(CCCN1CCOCC1)c1nc2c(C)ccc(Cl)c2s1.Cl
Percent Effect (30.3 µM, […]): 71.42%

Cc1cc2occ(CC(=O)N3CCC4(CCCN(C)C4=O)C3)c2cc1Cl (stereo unspecified)
Percent Effect (30.3 µM, […]): 2.516%

Cc1cc(CN2CCC(CNS(=O)(=O)c3ccc(C)s3)CC2)c(C)o1
Percent Effect (30.3 µM, […]): -7.383%

Fc1cccc(N2CCCC3(CN(Cc4ccccn4)CCO3)C2)c1.O=C(O)C(F)(F)F.O=C(O)C(F)(F)F.O=C(O)C(F)(F)F (stereo unspecified)
Percent Effect (30.3 µM, […]): 1.036%

Cc1ncc(CN2CCCC(O)(c3ccc(F)cc3)CC2)n1C.O=C(O)CC(O)(CC(=O)O)C(=O)O (stereo unspecified)
Percent Effect (30.3 µM, […]): 5.795%

Cc1occc1C(=O)NCC(=O)N(C)CCCOc1ccc(F)cc1
Percent Effect (30 µM, 30.03 µM): 95.62%

CC(C)N(C)Cc1cnc2n1CCN(CCc1ccccc1)C2.O=C(O)C(F)(F)F.O=C(O)C(F)(F)F
Percent Effect (30 µM, 30.03 µM): 55.49%

O=C(COC[C@@]12CCC[C@@H]1CN(C1CCC1)C2)N1CCCC1.O=C(O)C(F)(F)F
Percent Effect (30.3 µM, […]): -61.71%

c1nc(N2CCCC(Cn3cncn3)C2)c2sccc2n1 (stereo unspecified)
Percent Effect (30.3 µM, […]): 1.361%

Cl.O=S(=O)(N1CCCC1)N1C[C@@H](c2cccc(F)c2)[C@@H]2NCCCCC[C@H]21
Percent Effect (30.3 µM, […]): -12.23%
